# Active and inactive are the calls of the source. Unless noted, how the calls were made is not given here.
# Assays:
# [1] = circadian clock period modulators, cell-based, LOPAC library, luminescence reporter (AID 2774); conditions: circadian reporter cells, at 7 µM, actives lie on both sides;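 further: values are relative to mean of DMSO wells on each plate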
# [2] = test system: Hepatitis C virus NS3 helicase; assay: HCV NS3 helicase inhibitors, primary screen, biochemical, fluorescence polarization, LOPAC1280 library (AID 687035; in the data active means inhibition above about 37%); conditions: Purified HCV NS3 helicase, Cy5-dT15 ssDNA binding fluorescence polarization; stronger effect = higher value; concentration not given here
# [3] = Cy5 fluorescence quenching or enhancement artefacts, artefact control for HCV NS3 helicase inhibitor project, biochemical, LOPAC1280 (AID 687037); conditions: Cy5-DNA-NS3h complex fluorescence interference counterscreen
# [4] = LFS_MB_P medulloblastoma growth inhibition, cell-based, chromothripsis tumors, cisplatin or BGB combos (AID 1671449; in the data active means inhibition above about 80%;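 further: cells exposed for 96 hours; 0% = vehicle DMSO and 100% = killing by high DMSO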); conditions: LFS_MB_P medulloblastoma cells
# [5] = HDN33 neuroblastoma growth inhibition, cell-based, chromothripsis tumors, cisplatin or BGB combos (AID 1671450; in the data active means inhibition above about 80%;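 further: cells exposed to compound for four days; 0% = vehicle DMSO and 100% = cell killing by high DMSO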); conditions: HDN33 neuroblastoma cells, stronger effect = higher value
# [6] = ICB984 medulloblastoma cell growth inhibition, synergistic combos for chromothripsis tumors, cisplatin or BGB combos (AID 1671451); conditions: ICB984 medulloblastoma cells, drug combinations, stronger effect = higher value;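 further: cells exposed for 96 hours before readout; 0% = vehicle DMSO and 100% = killing by high DMSO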
# [7] = LFS_MB_1R medulloblastoma cell growth inhibition, synergistic combos for chromothripsis tumors, cisplatin or BGB combos (AID 1671452; in the data active means inhibition above about 80%;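 further: cells exposed for 96 hours before readout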); conditions: LFS_MB_1R medulloblastoma cells, stronger effect = higher value
# [8] = HTB85 osteosarcoma cell growth inhibition, synergistic combos for chromothripsis tumors, BGB or cisplatin IC20 combos (AID 1671453; in the data active means inhibition above about 80%;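 further: cells exposed for 96 hours before readout; 0% = vehicle DMSO and 100% = high DMSO killing control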); conditions: HTB85 osteosarcoma cells, drug combinations, stronger effect = higher value
# [9] = CRL2098 osteosarcoma cell growth inhibition, synergistic combos for chromothripsis tumors, BGB or cisplatin IC20 combos (AID 1671454; in the data active means inhibition above about 80%;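 further: cells exposed for 96 h before readout; 0% = vehicle DMSO and 100% = killing by high DMSO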); conditions: CRL2098 osteosarcoma cells, drug combinations, stronger effect = higher value
# [10] = HD-MB03 medulloblastoma cell growth inhibition, synergistic combos for chromothripsis tumors, BGB or cisplatin IC20 combos (AID 1671455; in the data active means inhibition above about 83%;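 further: 0% = vehicle DMSO and 100% = high DMSO as cytotoxic control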); conditions: HD-MB03 medulloblastoma cells, stronger effect = higher value
# [11] = UWB1.289 ovarian carcinoma cell growth inhibition, synergistic combos for chromothripsis tumors, BGB or cisplatin combos (AID 1671456; in the data active means inhibition above about 80%;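 further: cells exposed to compound for four days; 0% = vehicle DMSO and 100% = killing by high DMSO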); conditions: UWB1.289 ovarian carcinoma cells, stronger effect = higher value
# [12] = MDA-MB-436 breast carcinoma cell growth inhibition, synergistic combos for chromothripsis tumors, BGB or cisplatin combos (AID 1671458); conditions: MDA-MB-436 breast carcinoma growth inhibition, drug combinations, stronger effect = higher value;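 further: cells exposed for 96 hours; 0% = vehicle DMSO and 100% = killing by high DMSO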
# [13] = growth inhibition of BT084 medulloblastoma cells, cell-based, ICGC_MB145, cisplatin and BGB IC40 combos (AID 1671461; in the data active means inhibition above about 80%;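 further: cells exposed to drugs for 96 hours; 0% = vehicle DMSO and 100% = high DMSO full killing control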); conditions: drug combinations, stronger effect = higher value
# [14] = growth inhibition of RCMB18 medulloblastoma cells, cell-based, cisplatin and BGB IC40 combos (AID 1671462; in the data active means inhibition above about 80%;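 further: cells exposed to compound for four days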); conditions: stronger effect = higher value
# [15] = growth inhibition of CRL1545 osteosarcoma cells, cell-based, cisplatin and BGB IC20 combos (AID 1671464; in the data active means inhibition above about 80%;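 further: cells exposed to compound for 96 hours before readout; 0% = vehicle DMSO and 100% = high DMSO killing control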); conditions: stronger effect = higher value
# [16] = modifiers of HSF1 nuclear foci, imaging, Selleck Cancer Library (AID 1347162; in the data active means plate-normalised HSF1 focus index below about 0.46); conditions: human cells, at 10 µM; SSMD: measured here: HSF1 foci SSMD mean; cell count: measured here: cell number; plate-normalised HSF1 focus index: stronger effect = lower value
# [17] = target: NAD(+) hydrolase SARM1 (Homo sapiens) (UniProt Q6SZW1); assay: SARM1 TIR NADase inhibitors, cell lysate, NAD-Glo luminescence (AID 1508614;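 active means compound whose remaining NAD level is above about 45 nM, limit read from the data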); conditions: SAM-TIR HEK293T lysate NADase, at 1 µM, stronger effect = higher value
# Sequence of NAD(+) hydrolase SARM1 (Homo sapiens) (Q6SZW1 whole entry, looked up): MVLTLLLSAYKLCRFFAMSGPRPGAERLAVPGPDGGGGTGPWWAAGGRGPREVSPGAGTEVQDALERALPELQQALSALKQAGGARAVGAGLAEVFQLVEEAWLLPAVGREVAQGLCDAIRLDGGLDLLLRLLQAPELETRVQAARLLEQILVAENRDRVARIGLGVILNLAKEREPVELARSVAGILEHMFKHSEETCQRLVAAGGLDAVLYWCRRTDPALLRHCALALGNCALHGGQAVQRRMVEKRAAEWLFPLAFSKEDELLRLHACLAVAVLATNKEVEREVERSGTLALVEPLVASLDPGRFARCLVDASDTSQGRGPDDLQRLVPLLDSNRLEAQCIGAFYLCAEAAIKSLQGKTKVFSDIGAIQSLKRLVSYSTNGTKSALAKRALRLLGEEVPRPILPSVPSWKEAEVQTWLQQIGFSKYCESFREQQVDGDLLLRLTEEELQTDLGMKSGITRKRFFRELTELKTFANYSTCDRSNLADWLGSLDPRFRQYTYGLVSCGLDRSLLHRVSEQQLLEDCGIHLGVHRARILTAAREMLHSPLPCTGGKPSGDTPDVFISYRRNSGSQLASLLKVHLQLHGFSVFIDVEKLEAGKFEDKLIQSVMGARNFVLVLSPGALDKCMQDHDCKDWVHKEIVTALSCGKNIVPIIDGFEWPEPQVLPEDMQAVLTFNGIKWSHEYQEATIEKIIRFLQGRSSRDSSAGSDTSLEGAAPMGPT
# [18] = measured here: combination with BGB IC40, at 0.05 µM
# [19] = measured here: with BGB IC20 combination, at 0.5 µM
# [20] = measured here: with cisplatin IC20 combination, at 0.5 µM
# [21] = measured here: combination with cisplatin, at 0.5 µM
structure (smiles),measurement,setting,value
O=c1[nH]c(=O)n([C@H]2C[C@H](O)[C@@H](CO)O2)cc1Br,period change,[1],-0.205 h (inactive)
same,inhibition,[2],-1% (inactive)
same,fluorescence ratio (interference),[3],1 (inactive)
same,inhibition,"[4]; at 0.5 µM, stronger effect = higher value",27% (inactive)
same,inhibition,"[4]; measured here: combination with BGB IC20, at 0.005 µM",-4.77%
same,inhibition,"[4]; measured here: combination with BGB IC40, at 0.005 µM",-39.7%
same,inhibition,[4]; [18],-12.1%
same,inhibition,"[4]; measured here: combination with cisplatin, at 0.5 µM, stronger effect = higher value",74.8%
same,inhibition,"[4]; measured here: combination with cisplatin, at 5 µM, stronger effect = higher value",-36%
same,inhibition,"[5]; BGB combo, at 5 µM",11.2%
same,inhibition,[5]; at 0.5 µM,21.5% (inactive)
same,inhibition,"[5]; cisplatin combo, at 5 µM",2.65%
same,inhibition,[5]; [19],31.8%
same,inhibition,[5]; [20],4.43%
same,inhibition,"[5]; single agent, at 5 µM",17%
same,inhibition,"[6]; BGB IC20 combo, at 0.005 µM",-12.2%
same,inhibition,"[6]; BGB IC40 combo, at 0.005 µM",-50%
same,inhibition,"[6]; BGB IC40 combo, at 0.05 µM",-16.9%
same,inhibition,[6]; at 0.5 µM,-24.2% (inactive)
same,inhibition,"[6]; cisplatin combo, at 0.05 µM",-21.6%
same,inhibition,"[6]; cisplatin combo, at 0.5 µM",-35.3%
same,inhibition,"[6]; cisplatin combo, at 5 µM",-5.29%
same,inhibition,"[6]; measured here: 5 uM single agent, at 5 µM",-6.23%
same,inhibition,[7]; at 0.5 µM,-8.78% (inactive)
same,inhibition,[7]; [18],-9.5%
same,inhibition,[7]; [21],-3.13%
same,inhibition,"[7]; measured here: combination with cisplatin, at 5 µM",18.2%
same,inhibition,[8]; at 0.5 µM,-5% (inactive)
same,inhibition,"[8]; measured here: with BGB IC20, at 0.5 µM",-14.3%
same,inhibition,"[8]; measured here: with BGB IC20, at 5 µM",-8.79%
same,inhibition,"[8]; measured here: with cisplatin IC20, at 0.5 µM",-8.95%
same,inhibition,"[8]; measured here: with cisplatin IC20, at 5 µM",4.02%
same,inhibition,"[8]; single agent, at 5 µM",9.21%
same,inhibition,[9]; at 0.5 µM,-34.2% (inactive)
same,inhibition,"[9]; measured here: combination with BGB at IC20, at 0.5 µM",-5.25%
same,inhibition,"[9]; measured here: combination with cisplatin at IC20, at 0.5 µM",-22.4%
same,inhibition,[10]; at 0.5 µM,14.2% (inactive)
same,inhibition,"[10]; measured here: combo with BGB at IC20, at 0.5 µM",14.5%
same,inhibition,"[10]; measured here: combo with cisplatin at IC20, at 0.5 µM",32.3%
same,inhibition,[11]; at 0.5 µM,3.4% (inactive)
same,inhibition,"[11]; measured here: inhibition with BGB combination, at 0.05 µM",-18.3%
same,inhibition,"[11]; measured here: inhibition with cisplatin combination, at 0.05 µM",-5.15%
same,inhibition,[12]; at 0.5 µM,-4.92% (inactive)
same,inhibition,"[12]; measured here: BGB combination, at 0.5 µM",-11.6%
same,inhibition,"[12]; measured here: BGB combination, at 5 µM",-22.5%
same,inhibition,"[12]; measured here: cisplatin combination, at 0.5 µM",-2.86%
same,inhibition,"[12]; measured here: cisplatin combination, at 5 µM",-6.5%
same,inhibition,[13]; at 0.5 µM,-8.02% (inactive)
same,inhibition,"[13]; cisplatin combination, at 0.5 µM",3.56%
same,inhibition,"[13]; cisplatin combination, at 5 µM",-1.86%
same,inhibition,"[13]; measured here: BGB IC40 combination 0.05 uM, at 0.05 µM",-20.2%
same,inhibition,"[13]; single agent, at 5 µM",-7.12%
same,inhibition,[14]; at 0.5 µM,-10.5% (inactive)
same,inhibition,"[14]; cisplatin combo, at 5 µM",28.1%
same,inhibition,"[14]; measured here: BGB IC40 combination, at 0.05 µM",-19.3%
same,inhibition,[14]; [21],32.5%
same,inhibition,"[14]; single agent, at 5 µM",-34.1%
same,inhibition,[15]; at 0.5 µM,8.96% (inactive)
same,inhibition,[15]; [19],3.57%
same,inhibition,[15]; [20],11.6%
same,inhibition,"[15]; single agent, at 0.05 µM",-0.752%
same,inhibition,"[15]; single agent, at 5 µM",41.5%
Nc1cccc2c1CN(C1CCC(=O)NC1=O)C2=O (stereo not drawn),SSMD,[16],2.07
same,cell count,[16],6670
same,plate-normalised HSF1 focus index,[16],1.11 (inactive)
Nc1cc(=O)[nH]c(N)n1,period change,[1],-0.06 h (inactive)
same,inhibition,[2],1% (inactive)
same,fluorescence ratio (interference),[3],1.1 (inactive)
CCN1CCc2nc(N)oc2CC1,period change,[1],0.015 h (inactive)
same,inhibition,[2],-3% (inactive)
same,fluorescence ratio (interference),[3],1 (inactive)
C[N+](C)(C)CCOC(=O)CCC(=O)OCC[N+](C)(C)C,period change,[1],0.025 h (inactive)
same,inhibition,[2],2% (inactive)
same,fluorescence ratio (interference),[3],1 (inactive)
O=C(O)CN(CCOCCOCCN(CC(=O)O)CC(=O)O)CC(=O)O,period change,[1],0.1 h (inactive)
same,inhibition,[2],-1% (inactive)
same,fluorescence ratio (interference),[3],1 (inactive)
OCCN1CCN(CCCN2c3ccccc3C=Cc3ccccc32)CC1,inhibition,[2],-5% (inactive)
same,fluorescence ratio (interference),[3],1 (inactive)
CC1=C(CC(=O)O)c2cc(F)ccc2/C1=C\c1ccc(S(C)(=O)=O)cc1,period change,[1],0.07 h (inactive)
same,inhibition,[2],-4% (inactive)
same,fluorescence ratio (interference),[3],1 (inactive)
CCN(CC)CCCN(c1ccccc1)C1Cc2ccccc2C1,inhibition,[2],-1% (inactive)
same,fluorescence ratio (interference),[3],1 (inactive)
N[C@@H](CC(=O)O)C(=O)O,period change,[1],0.065 h (inactive)
same,inhibition,[2],0% (inactive)
same,fluorescence ratio (interference),[3],0.9 (inactive)
same,remaining NAD,[17],10 nM (inactive)
C(=C\c1ccccc1)/CN1CCN(C(c2ccccc2)c2ccccc2)CC1,period change,[1],0.12 h (inactive)
same,inhibition,[2],1% (inactive)
same,fluorescence ratio (interference),[3],1 (inactive)
same,remaining NAD,[17],10 nM (inactive)
CCNC(=O)N1CCN(CCCC(c2ccc(F)cc2)c2ccc(F)cc2)CC1,period change,[1],-0.05 h (inactive)
same,inhibition,[2],-1% (inactive)
same,fluorescence ratio (interference),[3],1 (inactive)
CCC(=O)c1ccc2c(c1)N(CCCN(C)C)c1ccccc1S2,period change,[1],-0.02 h (inactive)
same,inhibition,[2],-4% (inactive)
same,fluorescence ratio (interference),[3],0.9 (inactive)
COc1ccc(CCN(C)CCCC(C#N)(c2cc(OC)c(OC)c(OC)c2)C(C)C)cc1OC (stereo not drawn),period change,[1],-0.105 h (inactive)
same,inhibition,[2],-1% (inactive)
same,fluorescence ratio (interference),[3],1 (inactive)
Cc1nc2c([nH]1)c(=O)n(C)c(=O)n2Cc1ccco1,period change,[1],0.08 h (inactive)
same,inhibition,[2],-1% (inactive)
same,fluorescence ratio (interference),[3],1 (inactive)
COC(=O)[C@@H](N)Cc1ccc(O)c(O)c1,period change,[1],0.105 h (inactive)
same,inhibition,[2],-2% (inactive)
same,fluorescence ratio (interference),[3],1 (inactive)
CC(=O)[C@@]1(O)CC[C@H]2[C@@H]3CCC4=CC(=O)CC[C@]4(C)[C@H]3CC[C@@]21C,period change,[1],0.035 h (inactive)
same,inhibition,[2],0% (inactive)
same,fluorescence ratio (interference),[3],1 (inactive)
O=C(O)CP(=O)(O)O,period change,[1],0.02 h (inactive)
same,inhibition,[2],-3% (inactive)
same,fluorescence ratio (interference),[3],0.9 (inactive)
NC(N)=NCCC[C@H](N)C(=O)O,period change,[1],-0.2 h (inactive)
same,inhibition,[2],-3% (inactive)
same,fluorescence ratio (interference),[3],1 (inactive)
same,remaining NAD,[17],10 nM (inactive)
C[C@]12CCC(=O)C=C1CC[C@@H]1[C@@H]2CC[C@@]2(C)[C@H]1CC[C@]2(O)C(=O)CO,period change,[1],-0.335 h (inactive)
same,inhibition,[2],0% (inactive)
same,fluorescence ratio (interference),[3],1 (inactive)
CSc1ccc(C(=O)c2[nH]c(=O)[nH]c2C)cc1,period change,[1],0.015 h (inactive)
same,inhibition,[2],0% (inactive)
same,fluorescence ratio (interference),[3],1.1 (inactive)
OCCN1CCN(CC/C=C2/c3ccccc3Sc3ccc(C(F)(F)F)cc32)CC1,period change,[1],-0.1 h (inactive)
same,inhibition,[2],-1% (inactive)
same,fluorescence ratio (interference),[3],1 (inactive)
CC(=O)OCC(=O)[C@@]1(OC(C)=O)[C@@H](C)C[C@H]2[C@@H]3C[C@H](F)C4=CC(=O)C=C[C@]4(C)[C@@]3(F)[C@@H](O)C[C@@]21C,remaining NAD,[17],10 nM (inactive)
Cc1ccc(Nc2c(F)cccc2Cl)c(CC(=O)O)c1,remaining NAD,[17],10 nM (inactive)

# From PubChem BioAssay
